Data reported in article PMC5540273 (PLoS ONE, 2017).

Key:
Conditions in all cases: concentration: 1 μM, replicates: in singlicate; n = 1
[1] = tested on: CDK4-cyclinD3
[2] = tested on: CDK4
[3] = tested on: CDK5
[4] = tested on: CDK7
[5] = tested on: CDK8
[6] = tested on: CDK9
[7] = tested on: CDKL1
[8] = tested on: CDKL2
[9] = tested on: CDKL3
[10] = tested on: CDKL5
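Further: KINOMEscan kinase panel screen.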

| Structure (SMILES) | %Inh [1] | %Inh [2] | %Inh [3] | %Inh [4] | %Inh [5] | %Inh [6] | %Inh [7] | %Inh [8] | %Inh [9] | %Inh [10] |
| --- | --- | --- | --- | --- | --- | --- | --- | --- | --- | --- |
| Cl.Nc1ncnc2occ(-c3ccc(NC(=O)Nc4cc(C(F)(F)F)ccc4F)cc3)c12 [SB-707548] | 11% | 2% | 59% | 97.8% | 100% | 78% | 7% | 74% | 95% | 0% |
| Cn1ccc2ncnc(Oc3ccc(NC(=O)Nc4ccncc4)c(Cl)c3)c21 | 0% | 0% | 0% | 0% | 0% | 0% | 0% | 0% | 0% | 49% |
| C[C@@H](Oc1cc(-n2cnc3ccc(NC(=O)NC(C)(C)C)cc32)sc1C(N)=O)c1ccccc1Cl [GSK346294] | 1% | 34% | 0% | 0% | 45% | 0% | 14% | 5% | 0% | 0% |
| O=C1NC(=O)C(N2CCc3ccccc32)=C1c1cccc(Cl)c1 [SB-408010] | 0% | 0% | 7% | 9% | 0% | 0% | 0% | 11% | 0% | 0% |
| CN1c2ccc(NCc3ccc(F)cc3)cc2-c2c(cnn2C)S1(=O)=O | 0% | 0% | 6% | 0% | 62% | 15% | 20% | 19% | 0% | 0% |
| Fc1ccc(-c2ncn(CCCN3CCOCC3)c2-c2cccnc2)cc1 [SB-211743] | 0% | 1% | 0% | 8% | 0% | 0% | 28% | 0% | 0% | 0% |
| O=C(NCCCN1CCOCC1)c1cccc(Nc2nccc(Nc3ccc(Oc4ccccc4)cc3)n2)c1 [GW663929] | 0% | 16% | 0% | 20% | 34% | 19% | 5% | 28% | 0% | 0% |
| COc1ccc(COc2cc(-n3cnc4ccccc43)sc2C(N)=O)cc1 [GSK1024304] | 0% | 40% | 0% | 0% | 29% | 0% | 7% | 18% | 0% | 0% |
| O=C(Nc1n[nH]c2cc(-c3cccc(F)c3)ccc12)C1CC1 [SB-735464] | 7% | 44% | 3% | 0% | 0% | 0% | 6% | 57% | 28% | 4% |
